Bioassay records deposited in PubChem by National Center for Advancing Translational Sciences (NCATS).
The list is not random: actives were taken first. Their share in the collection is about 2.8%.
PI5P4Ka inh: qHTS for Inhibitors of phosphatidylinositol 5-phosphate 4-kinase (PI5P4K). PI5P4Kalpha enzyme, ADP-Glo luminescence, 60 min; hits give low values. max response, %. hit rate 1.2% among 330,000. AID 652105, 2013; active = max response of -50% or lower; inconclusive = between -30% and -50%; inactive = -30% or higher; note: value at the top dose of about 77 µM; % is set by controls: 0 for no effect and ±100 for the full control effect
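PI5P4Kalpha ADP-Glo assay; 5 microM ATP final; 60 min RT reaction; HEPES pH 7.4/EGTA/CHAPS, 5% DMSO; controls lacking substrate or enzyme; luminescent end-point.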
Pol iota inh: qHTS for Inhibitors of Polymerase Iota | DNA polymerase iota (Homo sapiens), Q9UNA4 | Pol iota fluorescent replication assay, 10 min | Potency, µM (doses to about 115 µM), for the others: at the top dose activity, negative = inhibition, hits mostly inhibitors | hit rate 1% among 390,000; note: potency is the fitted concentration of half-maximal effect
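Pol iota at 10 nM preincubated 15 min with compounds at room temperature; reaction started with fluorescent substrate, 50 nM final. Fluorescence read kinetically at 0 and 10 min; buffer-only wells as negative control.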
POLB inh: qHTS Assay for Inhibitors of DNA Polymerase Beta. Pol beta primer extension/strand displacement, fluorescence kinetic. Potency, µM (titrated, usually from 114 µM), inactives show at the highest dose activity change, negative = inhibition, most hits filed as inhibitors. hit rate 1.3% among 340,000. AID 485314, 2010; note: potency is the fitted concentration of half-maximal effect; % is set by controls: 0 for no effect and ±100 for the full control effect
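Enzyme-only controls used 10 nM Pol beta; buffer lacking enzyme served as negative control. Compound preincubated 15 min, then 50 nM substrate added; 0 and 10 min reads at room temperature.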
PI4K2A block: qHTS for small molecular inhibitors of PI4K2A; purified PI4K2A, ADP-Glo luminescence, 1 h; hits give low values; hit rate 0.13% among 420,000; activity change, negative = inhibition, % at 76.9 µM; in the data active = activity change below about -50%; inconclusive = mostly about -30% to -49%;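 note: -100% = wells without enzyme as full effect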
Target sequence (Q9BTU6 whole entry, looked up): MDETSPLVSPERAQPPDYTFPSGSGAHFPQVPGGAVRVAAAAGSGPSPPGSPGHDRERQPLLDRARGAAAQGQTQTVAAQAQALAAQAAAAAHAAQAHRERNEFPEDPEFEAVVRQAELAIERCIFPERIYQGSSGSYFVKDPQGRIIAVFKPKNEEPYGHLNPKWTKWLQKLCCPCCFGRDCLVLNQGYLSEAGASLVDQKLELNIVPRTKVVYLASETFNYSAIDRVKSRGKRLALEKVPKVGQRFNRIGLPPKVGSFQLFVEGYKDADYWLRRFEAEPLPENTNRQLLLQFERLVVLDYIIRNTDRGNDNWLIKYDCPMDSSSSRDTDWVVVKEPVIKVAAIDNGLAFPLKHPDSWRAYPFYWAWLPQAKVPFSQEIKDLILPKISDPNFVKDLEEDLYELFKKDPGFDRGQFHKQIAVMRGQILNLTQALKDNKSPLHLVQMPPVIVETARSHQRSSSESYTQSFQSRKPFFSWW
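ADP-Glo luminescence measured ADP generated by PI4K2A enzyme (4 ug/mL before mixing) with 1.2 mM PI substrate (pre-mix) and 300 microM ATP (pre-mix). Tris pH7.5 buffer with MgCl2, Triton X-100; 1 h reaction at ambient temperature.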
Pol kappa inh: qHTS for Inhibitors of Polymerase Kappa | DNA polymerase kappa (Homo sapiens), Q9UBT6 | purified Pol kappa, fluorescent DNA synthesis assay, 10 min | Potency, µM (highest dose often 107 µM), for inactives: at the highest dose activity, negative = inhibition, most hits filed as inhibitors | hit rate 0.53% among 400,000; note: potency is the fitted concentration of half-maximal effect; % is set by controls: 0 for no effect and ±100 for the full control effect
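Kinetic fluorescence readout at 0 and 10 min followed reaction start with substrate at 50 nM final. Beforehand, enzyme (10 nM Pol kappa) stood 15 min with compound at room temperature; buffer-only wells were negative controls.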
POLH inh: qHTS for Inhibitors of Polymerase Eta | DNA polymerase eta (Homo sapiens), Q9Y253 | recombinant Pol eta, fluorescent DNA replication assay | Potency, µM (doses to about 114 µM), for the others: top-dose activity change, negative = inhibition, usual class: inhibitors | hit rate 1.2% among 390,000 | AID 588591, 2011; note: potency is the fitted concentration of half-maximal effect; % is set by controls: 0 for no effect and ±100 for the full control effect
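Fluorescent replication assay: 50 nM final substrate added after a 15 min room-temperature compound preincubation with 10 nM enzyme. Signal taken at 0 min and again at 10 min.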
* marks the source's active call; other numbers are inactive results; ? = inconclusive; / = no result shown; [ ] = remark or other dose. Unless noted, calls come from the whole dose curve; as a rule, active = well fitted inhibition curve with a large enough effect; inconclusive = small, poorly fitted or top-dose-only effect, or another doubt; inactive = no such curve, though single readings can be large or run the other way.

SMILES	PI5P4Ka inh	Pol iota inh	POLB inh	PI4K2A block	Pol kappa inh	POLH inh
O=C(c1cccs1)N1CC[C@H]2[C@H](CCCN2Cc2cc(F)cc(F)c2)C1	/	/	/	1	/	/
O=C(Nc1nccs1)c1ccc2ccccc2c1	0	5%	13%	3	-13%	-5%
c1ccc2c(c1)CCc1ccccc1N2	/	/	/	0	/	/
COC(=O)C1=C(C)N(CCCC(=O)O)C(=O)NC1c1ccc(C(F)(F)F)cc1 (stereo not drawn)	-81*	18%	28%	0	2%	-26%
COc1cc(/C=C2\SC(=O)N(c3ccccc3Cl)C2=O)cc([N+](=O)[O-])c1O	-53*	?	89µM*	-1	-12%	56µM*
CCOC(=O)C1=C(C)N=c2s/c(=C\c3ccc(OCC(=O)O)c(OC)c3)c(=O)n2C1c1ccc(OC)cc1 (stereo not drawn)	-61*	?	15%	-15	-9%	?
C/C(=N\Nc1nc(-c2ccc(C)cc2C)cs1)c1cc2ccccc2oc1=O	-21	1%	22µM*	-3	-7%	-9%
O=C(O)c1ccccc1/C=N/Nc1ccc(S(=O)(=O)N2CCOCC2)cc1[N+](=O)[O-]	-6	6%	7%	-15	-2%	-7%
Nc1cc2c(cc1[N+](=O)[O-])OCCO2	-7	23%	2%	-2	-2%	-21%
COc1ccc(NC(=O)Cn2nnc(C(=O)NCCc3ccccc3)c2N)c(OC)c1	0	?	-25%	-1	-8%	35µM*
Cc1cc(N2CCN(c3cccc(C)c3C)CC2)n2cnnc2n1	/	?	0.16µM*	-1	-28%	-17%
CCCCN(C)CCCNC(=O)c1ccc2nc(N3CCCCC3)sc2c1	/	30%	39%	0	14%	-9%
COc1cc(NC(=O)c2cccnc2SC)cc(OC)c1OC	-4	40%	-5%	2	0%	-11%
Cc1cc(C)cc(NC(=O)Cn2c(=O)oc3cc(S(=O)(=O)N4CCCC4)ccc32)c1	/	-29%	?	-9	1%	/
O=C(N/N=C\c1ccoc1)c1ccco1	0	9%	23%	0	-16%	12%
CC(=O)Nc1ccc(S(=O)(=O)/N=C2/NC(=O)/C(=C\c3ccco3)S2)cc1	2	?	10µM*	-7	?	20µM*
Cc1cc(N(C)C)c(C)cc1/C=C/c1ccnc2ccccc12	/	89µM*	/	/	-19%	/
COc1ccccc1/C=C(/CC(=O)NCc1ccccc1)c1nc2ccccc2s1	?	-5%	20µM*	-4	-31%	?
Cc1[nH]n(-c2ccccc2)c(=O)c1N=Nc1c(O)cc(S(=O)(=O)N(C)C)c2ccccc12	-8	30%	/	-4	-9%	89µM*
O=C(Cc1cccs1)Nc1nnc(SCC(=O)NC2CCCCC2)s1	-25	?	?	2	-31%	?
O=C(O)C(S)[C@@H](S)C(=O)O (stereo partly drawn)	/	/	/	/	22µM*	/
CCCC[C@]12Cc3cc(C#N)ccc3C(O1)c1c(cc(C)n(-c3ccccc3)c1=O)O2	/	/	-20%[22.9 µM]	/	/	/
CCOC(=O)c1cc(-c2ccco2)nc2c1c(C)nn2CCC#N	-22	2%	-1%	-2	-22%	?
O=C(Cn1cc(C(F)(F)F)ccc1=O)Nc1ccc(N2CCOCC2)cc1	-7	95%	-5%	4	0%	-26%
COc1ccc(S(=O)(=O)Nc2ccc3oc4c(c3c2)C(=O)CC(C)(C)C4)cc1	/	-15%	-17%	2	-5%	-2%
SMILES	PI5P4Ka inh	Pol iota inh	POLB inh	PI4K2A block	Pol kappa inh	POLH inh
CCOc1ccc(NC(=O)c2cc(=O)c3ccc(C)c(C)c3o2)cc1	/	19%	0%	2	0%	-18%
O=C(Sc1n[nH]c(=O)[nH]c1=O)c1ccccc1	-74*	?	/	-10	0%	-12%
COC(=O)c1ccccc1-c1ccc(/C=N/NC(N)=O)o1	1	1%[58.9 µM]	-14%	-3	-12%	-16%
Cc1ccc(N2C(=O)c3cccc4c(N)ccc(c34)C2=O)c2cccnc12	-12	79µM*	?	3	?	?
O=c1[nH]c(=O)n(Cc2ccccc2)c2nc(-c3cccs3)n(CCO)c12	-25	-15%	35µM*	0	-7%	-2%
O=C(O)c1cccc(N2C(=O)c3ccc(C(=O)c4cccc([N+](=O)[O-])c4)cc3C2=O)c1	0	-29%	-9%	3	-40%	56µM*
O=C(c1ccc2c(c1)N(Cc1ccc(F)cc1)C(=O)c1ccccc1S2(=O)=O)N1CCCCC1	/	-12%	-9%	-3	-22%	/
Cc1ccc(C2=NN3C(C2)c2ccccc2OC32C(=O)Nc3ccccc32)cc1 (stereo not drawn)	-53*	23%	40%	-5	-26%	-15%
Oc1ccc(-c2cn3ccccc3n2)cc1O	-14	11%	0%	-19	11%	-12%
CCN(C(=O)CSc1nc2ccccc2n1Cc1ccccc1C#N)c1ccccc1	/	-22%	-2%	-4	-5%[60.1 µM]	-4%
Cc1ccnc(NC(=O)Nc2ccc3c(c2)N(C)C(=O)CS3)c1	-27	-4%	-1%	2	-16%	4%
COc1ccc(C2C(C(C)=O)=C(C)N=c3s/c(=C/c4ccc5c(c4)OCO5)c(=O)n32)cc1 (stereo not drawn)	/	/	11µM*	/	/	/
Oc1c(Br)cc(Br)cc1C=Nc1ccc2[nH]ncc2c1	-51*	11%	-8%	-16	-41%	-7%
NS(=O)(=O)c1ccc(N=Nc2c(O)ccc3ccccc23)cc1	-27	34%	11%	-13	-3%	?
N#Cc1ccsc1NC(=O)CSc1nnnn1-c1ccc(O)cc1	-61*	?	?	-10	0%	50µM*
COc1ccc(NC(=O)Cc2cccs2)cc1S(=O)(=O)N1CCCCC1	3	72%	/	-6	-4%	-20%
Cc1cc(C(=O)COC(=O)c2cc(O)c3ccccc3c2O)c(C)n1CC1CCCO1 (stereo not drawn)	?	53%	45µM*	-12	-17%	-26%
N#CC1=C(N)Oc2n[nH]c(-c3cccs3)c2C1c1ccoc1 (stereo not drawn)	-55*	?	-17%	-18	-20%	?
COCCNC(=O)c1cc(Sc2nnc(C)s2)nc2ccccc12	/	/	3%	/	/	/
